According to PubChem BioAssay:
Activity calls are given as the source filed them.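 How the source made its calls, unless noted: active means fluorescence slope after compound addition differing from the mean of all screened samples at 99.7% confidence, in either direction; inactive means the rest.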

How the values were obtained:
[1] = inhibitors of TNFa-induced NFkB p65 translocation, primary screen, imaging, HUVEC, MLSMR starter and 10KST1 sets (AID 438;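 active means inhibition above 20% together with a positive visual image hit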;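 further: compound added about 3h40 before a 20 min TNFalpha stimulation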;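 on inhibition: signal is the nuclear over cytoplasmic p65 intensity ratio per well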); details: HUVEC TNFa-induced p65 nuclear translocation; cell count: measured here: nuclei count (cytotoxicity indicator), at 2.08 µM; inhibition: at 2 µM, stronger effect = higher value, 0% TNFa-plus-vehicle, 100% no-TNFa wells
[2] = reduction of polyQ htt aggregates in cells – imaging, exon1htt(103Q)mCFP cells, high-content imaging, primary screen (AID 483;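 active means visual image review flags a hit and inhibition of aggregation exceeds 20%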;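 further: compound exposure lasted 3 days before fixation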;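 on nuclei count: percent of the per-plate median nuclei count of sample wells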); details: exon1htt(103Q)mCFP cell line, aggregate imaging, at 2 µM; inhibition of aggregation: stronger effect = higher value; nuclei count: measured here: cell count, toxicity
[3] = endothelial E-selectin expression blockers – imaging, HUVEC, immunofluorescence, MLSMR starter and 10KST1 sets, primary screen (AID 487;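 active means visually confirmed hit in the image check and inhibition above 20%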;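 on inhibition: signal is fraction of cell area covered by stained E-selectin grains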;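 on nuclei count: 100% = median nuclei count of all wells on the same plate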); details: HUVEC TNFalpha-induced E-selectin immunofluorescence imaging, at 2 µM; inhibition: stronger effect = higher value; nuclei count: measured here: cell number, toxicity
[4] = target: Voltage-gated potassium channel subunit beta-2 (Rattus norvegicus) (UniProt P62483); test: inhibitors of rat Kvbeta2 reductase activity – biochemical, NADPH fluorescence, primary screen (AID 622;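 active means fluorescence slope higher than the sample average by over 3 SD, cut at about -0.22 in these data, passing the limit was not always enough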;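 further: slope of raw intensity against log time taken from 70 to 1610 s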); details: recombinant KvBeta, 4-cyanobenzaldehyde reduction, at 10 µM, stronger effect = higher value
Chain of Voltage-gated potassium channel subunit beta-2 (Rattus norvegicus) (P62483 whole entry, looked up): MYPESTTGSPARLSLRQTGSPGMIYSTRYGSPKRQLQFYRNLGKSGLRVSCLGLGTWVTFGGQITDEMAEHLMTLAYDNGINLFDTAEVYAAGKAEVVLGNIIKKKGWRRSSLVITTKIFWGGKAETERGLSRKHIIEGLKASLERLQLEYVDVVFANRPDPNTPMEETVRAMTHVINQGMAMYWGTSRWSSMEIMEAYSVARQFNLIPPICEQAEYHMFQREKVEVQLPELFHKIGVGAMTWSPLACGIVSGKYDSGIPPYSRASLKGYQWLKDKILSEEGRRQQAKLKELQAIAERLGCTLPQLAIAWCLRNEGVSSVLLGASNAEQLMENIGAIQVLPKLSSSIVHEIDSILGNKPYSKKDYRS

[5] = target: Voltage-gated potassium channel subunit beta-2 (Rattus norvegicus) (UniProt P62483); test: enhancers of rat Kvbeta2 NADPH turnover – biochemical, NADPH fluorescence, primary screen (AID 623;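 active means NADPH fluorescence slope more negative than the mean of all samples by about 3 SD, 99.7% confidence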;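 further: fluorescence intensity change per second fitted from 20 to 320 s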); details: Recombinant KvBeta, NADPH fluorescence decrease slope, 10 min; at 10 µM; stronger effect = lower value
[6] = target: Alpha-2C adrenergic receptor (Homo sapiens) (UniProt P18825); test: compounds altering alpha2C-coupled GIRK flux – cell-based, HEK293 alpha2C/GIRK1/2, thallium flux, primary screen (AID 624); details: thallium flux BTC fluorescence, at 10 µM, actives lie on both sides;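 further: slope of fluorescence ratio to pre-addition baseline per second over 15 to 24 s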
Chain of Alpha-2C adrenergic receptor (Homo sapiens) (P18825 whole entry, looked up): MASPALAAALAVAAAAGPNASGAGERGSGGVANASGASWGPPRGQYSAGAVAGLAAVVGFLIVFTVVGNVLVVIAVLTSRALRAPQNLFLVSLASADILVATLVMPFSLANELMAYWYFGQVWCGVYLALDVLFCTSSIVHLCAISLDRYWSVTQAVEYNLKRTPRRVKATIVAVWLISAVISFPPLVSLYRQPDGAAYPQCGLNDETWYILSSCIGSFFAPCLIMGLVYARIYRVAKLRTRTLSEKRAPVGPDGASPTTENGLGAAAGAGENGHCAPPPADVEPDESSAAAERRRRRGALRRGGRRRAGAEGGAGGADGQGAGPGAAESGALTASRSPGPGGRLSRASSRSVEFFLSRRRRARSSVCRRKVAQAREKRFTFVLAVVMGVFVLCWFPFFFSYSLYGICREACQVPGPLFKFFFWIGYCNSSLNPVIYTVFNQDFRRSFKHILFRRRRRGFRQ

[7] = blockers of RIG-like receptor reporter activation – cell-based, Sendai virus stimulus, luciferase, 10K MLSCN set, TLR/RLR signaling modifier project, primary screen (AID 602276;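 active means inhibition at or above 50% at 10 µM; inactive means inhibition below 50%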;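 further: firefly luciferase from ISG56 promoter only with Renilla not read in this screen; 0% = Sendai virus plus DMSO and 100% = medium plus DMSO without virus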); details: HEK293 RL24 IRF3 luciferase reporter, at 10 µM, stronger effect = higher value
[8] = TLR3 IRF3 reporter activation blockers – cell-based, poly I:C stimulus, luciferase, 10K MLSCN set, primary screen (AID 602277;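 active means inhibition of the reporter signal at or above 50%; inactive means inhibition below 50%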); details: HEK293-TLR3 RL24 IRF3 luciferase reporter, at 10 µM, stronger effect = higher value

Cc1c(NC(=O)CCc2ccc(S(=O)(=O)N3CCOCC3)cc2)c(=O)n(-c2ccccc2)n1C
cell count [1]: 575
inhibition [1]: 4.1% (inactive)
inhibition of aggregation [2]: -26.2% (inactive)
nuclei count [2]: 119%
inhibition [3]: -86.1% (inactive)
nuclei count [3]: 112%
fluorescence slope [4]: -0.527 (inactive)
NADPH fluorescence slope [5]: -1.9e-05 (inactive)
slope [6]: 0.00736 (inactive)
inhibition [7]: -8.63% (inactive)
inhibition [8]: 5.48% (inactive)

CCOc1cc(-c2nc3ccccn3c2NCC2CCCO2)ccc1O (centres undefined)
cell count [1]: 406
inhibition [1]: -0.9% (inactive)
inhibition of aggregation [2]: -2.6% (inactive)
nuclei count [2]: 94.3%
inhibition [3]: -97% (inactive)
nuclei count [3]: 83.1%
fluorescence slope [4]: -0.091 (active)
NADPH fluorescence slope [5]: -2.7e-05 (inactive)
slope [6]: 0.00327 (inactive)
inhibition [7]: -9.84% (inactive)
inhibition [8]: -3.91% (inactive)

CC(C)NC(=O)CSCc1ccccc1Cl
cell count [1]: 350
inhibition [1]: 12.5% (inactive)
inhibition of aggregation [2]: 6.1% (inactive)
nuclei count [2]: 100%
inhibition [3]: -0.7% (inactive)
nuclei count [3]: 110%
fluorescence slope [4]: -0.5 (inactive)
NADPH fluorescence slope [5]: -1.3e-05 (inactive)
slope [6]: 0.00508 (inactive)
inhibition [7]: 9.82% (inactive)
inhibition [8]: 0.78% (inactive)

O=C(NCC12CC3CC(C1)CC(CNC(=O)N1CCCC1)(C3)C2)N1CCCC1
cell count [1]: 633
inhibition [1]: 2.2% (inactive)
inhibition of aggregation [2]: 3.3% (inactive)
nuclei count [2]: 92.2%
inhibition [3]: -37.7% (inactive)
nuclei count [3]: 112%
fluorescence slope [4]: -0.463 (inactive)
NADPH fluorescence slope [5]: -6e-05 (inactive)
slope [6]: 0.00588 (inactive)
inhibition [7]: 19.1% (inactive)
inhibition [8]: 22.9% (inactive)

COc1ccc(-c2nnc(SCC(=O)NC(C)c3ccccc3)o2)cc1 (centres undefined)
cell count [1]: 617
inhibition [1]: 4.4% (inactive)
inhibition of aggregation [2]: -59% (inactive)
nuclei count [2]: 104%
inhibition [3]: -7.4% (inactive)
nuclei count [3]: 111%
fluorescence slope [4]: -0.593 (inactive)
NADPH fluorescence slope [5]: -2.5e-05 (inactive)
slope [6]: 0.00661 (inactive)
inhibition [7]: 5.82% (inactive)
inhibition [8]: 18.9% (inactive)

Cc1ccc(C)c(N2CCN(S(=O)(=O)c3ccc4c(c3)OCCO4)CC2)c1
cell count [1]: 521
inhibition [1]: -2.6% (inactive)
inhibition of aggregation [2]: -13.4% (inactive)
nuclei count [2]: 134%
inhibition [3]: -136% (inactive)
nuclei count [3]: 209%
fluorescence slope [4]: -0.64 (inactive)
NADPH fluorescence slope [5]: 3.2e-05 (inactive)
slope [6]: 0.00722 (inactive)
inhibition [7]: 10.2% (inactive)
inhibition [8]: 16.3% (inactive)

c1ccc2c(c1)Cc1cc(CN3CCOCC3)ccc1-2
cell count [1]: 343
inhibition [1]: -8% (inactive)
inhibition of aggregation [2]: -2.2% (inactive)
nuclei count [2]: 110%
inhibition [3]: -77.5% (inactive)
nuclei count [3]: 128%
fluorescence slope [4]: -0.415 (inactive)
NADPH fluorescence slope [5]: -8.5e-05 (inactive)
slope [6]: 0.00531 (inactive)
inhibition [7]: -50.9% (inactive)
inhibition [8]: -105% (inactive)

CCOC(=O)c1nnn(CC(=O)Nc2cccc(F)c2)c1C(=O)OCC
cell count [1]: 581
inhibition [1]: -7.9% (inactive)
inhibition of aggregation [2]: 8.9% (inactive)
nuclei count [2]: 124%
inhibition [3]: -41.8% (inactive)
nuclei count [3]: 112%
fluorescence slope [4]: -0.6 (inactive)
NADPH fluorescence slope [5]: -1.1e-05 (inactive)
slope [6]: 0.00821 (inactive)
inhibition [7]: 3.63% (inactive)
inhibition [8]: 12.6% (inactive)

COc1ccc(N(C(=O)c2ccco2)C(C(=O)NC2CCCC2)c2ccc(N(C)C)cc2)cc1OC (centres undefined)
cell count [1]: 596
inhibition [1]: -18.8% (inactive)
inhibition of aggregation [2]: -35.5% (inactive)
nuclei count [2]: 116%
inhibition [3]: -96.5% (inactive)
nuclei count [3]: 109%
fluorescence slope [4]: -0.48 (inactive)
NADPH fluorescence slope [5]: 3.2e-05 (inactive)
slope [6]: 0.00496 (inactive)
inhibition [7]: 3.23% (inactive)
inhibition [8]: 27.3% (inactive)

CCN(C(=O)c1cc(Cl)ccc1OC)C1CCCCC1
cell count [1]: 303
inhibition [1]: 4.5% (inactive)
inhibition of aggregation [2]: 8.5% (inactive)
nuclei count [2]: 109%
inhibition [3]: 15.2% (inactive)
nuclei count [3]: 113%
fluorescence slope [4]: -0.429 (inactive)
NADPH fluorescence slope [5]: -6.2e-05 (inactive)
slope [6]: 0.00399 (inactive)
inhibition [7]: 13.8% (inactive)
inhibition [8]: 42% (inactive)

CCCOC(=O)c1ccc(-c2c(C)noc2-c2ccc(OC)cc2O)o1
cell count [1]: 162
inhibition [1]: -6.3% (inactive)
inhibition of aggregation [2]: 1.9% (inactive)
nuclei count [2]: 106%
inhibition [3]: 0.4% (inactive)
nuclei count [3]: 87%
fluorescence slope [4]: -0.495 (inactive)
NADPH fluorescence slope [5]: -3.7e-05 (inactive)
slope [6]: 0.00302 (inactive)
inhibition [7]: 1.25% (inactive)
inhibition [8]: 2.32% (inactive)

O=C(CSc1nnnn1-c1ccccc1)c1cc2ccccc2oc1=O
cell count [1]: 788
inhibition [1]: -8.3% (inactive)
inhibition of aggregation [2]: -9.6% (inactive)
nuclei count [2]: 124%
inhibition [3]: -39.8% (inactive)
nuclei count [3]: 117%
fluorescence slope [4]: -0.647 (inactive)
NADPH fluorescence slope [5]: -1.4e-05 (inactive)
slope [6]: 0.00672 (inactive)
inhibition [7]: 1.78% (inactive)
inhibition [8]: -14.1% (inactive)

O=c1[nH]c2ccc(Br)cc2c(-c2ccccc2)c1N1CCOCC1
cell count [1]: 728
inhibition [1]: -8% (inactive)
inhibition of aggregation [2]: -1.1% (inactive)
nuclei count [2]: 88.6%
inhibition [3]: -12% (inactive)
nuclei count [3]: 119%
fluorescence slope [4]: -0.396 (inactive)
NADPH fluorescence slope [5]: 2.9e-05 (inactive)
slope [6]: 0.00458 (inactive)
inhibition [7]: -7.49% (inactive)
inhibition [8]: -16.4% (inactive)

O=C(Cn1cnc2c(nnn2Cc2ccc(Cl)cc2)c1=O)NCC1CCCO1 (centres undefined)
cell count [1]: 641
inhibition [1]: -18.8% (inactive)
inhibition of aggregation [2]: -21.6% (inactive)
nuclei count [2]: 89.2%
inhibition [3]: -89.9% (inactive)
nuclei count [3]: 132%
fluorescence slope [4]: -0.522 (inactive)
NADPH fluorescence slope [5]: -4.5e-06 (inactive)
slope [6]: 0.00509 (inactive)
inhibition [7]: 16.8% (inactive)
inhibition [8]: 26% (inactive)
